Source: PubChem BioAssay (NCATS)
Results filed as inconclusive are left out. Active and inactive are the calls of the source. Unless noted, the rule behind the calls is not given here.

Assays:
[1] = qHTS profiling of the MIPE4 collection as inhibitors of Plasmodium falciparum (3D7) proliferation (AID 743344);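 note: scaled between DMSO vehicle wells and 0.29 µM artemisinin as full inhibition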; conditions: P. falciparum 3D7 in erythrocytes, SYBR Green DNA fluorescence, 72 h; at 28.5 µM unless noted
Procedure, shortened: (§1)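 Parasite DNA was quantified by SYBR Green I fluorescence (ex 485, em 535 nm) after overnight lysis in saponin/Triton buffer at room temperature. Cultures at 0.3% parasitemia and 2.5% hematocrit were first exposed to compound for 72 h at 37 C; signals were normalised to artemisinin (0.29 uM) and vehicle wells.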

[2] = qHTS Assay for Identifying Gametocytocidal Compounds (AID 743244; active = well fitted curve in the direction sought with a large enough effect; an effect the other way counts as inactive or inconclusive;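 note: % is set by controls: 0 for no effect and ±100 for the full control effect; actives lower the fluorescent signal which means gametocytes are killed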); conditions: P. falciparum 3D7 stage III-V gametocytes, alamarBlue, 72 h; max response: stronger effect = lower value
Procedure, shortened: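 Fluorescence at Ex 525/Em 598 nm, recorded 24 h after alamarBlue addition, reports residual metabolic activity of 3D7 gametocytes (stages III–V) following 72 h compound exposure at 37 °C, 5% CO2.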

[3] = qHTS profiling for inhibitors of Plasmodium falciparum (3D7) proliferation (AID 743322);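 note: infected erythrocytes exposed to compound for 72 h before lysis; 100% = DMSO vehicle wells and 0% = 0.29 µM artemisinin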; conditions: P. falciparum 3D7 proliferation; at 28.7 µM (top of the series) unless noted
Procedure, shortened: as §1

[4] = qHTS profiling for inhibitors of Plasmodium falciparum (DD2) proliferation (AID 743323); conditions: lower = more inhibition; at 28.7 µM (top of the series) unless noted
Procedure, shortened: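 SYBR Green fluorescence (ex 485, em 535 nm) of lysed cultures gives parasite DNA content; wells normalized to artemisinin (0.29 uM) and DMSO controls. Infected red cells: 0.3% parasitemia, 2.5% hematocrit, 72 h, 37 C.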

[5] = qHTS profiling for inhibitors of Plasmodium falciparum (HB3) proliferation (AID 743324; active = well fitted curve in the direction sought with a large enough effect; an effect the other way counts as inactive or inconclusive;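 note: 100% = DMSO vehicle wells and 0% = artemisinin-treated control wells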); conditions: Plasmodium falciparum HB3 blood-stage proliferation; at 28.7 µM (top of the series) unless noted
Procedure, shortened: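 SYBR Green fluorescence (485 ex/535 em) of lysed cultures, incubated overnight at room temperature in the dark, quantifies parasite DNA. Infected erythrocytes at 0.3% parasitemia and 2.5% hematocrit were exposed 72 h; values normalized to DMSO and 0.29 uM artemisinin controls.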

C[C@H](Cn1cnc2c(N)ncnc21)OCP(=O)(O)O
parasite growth, % of DMSO control [1]: 171%

O=C(CS(=O)Cc1ccco1)NCC=CCOc1cc(CN2CCCCC2)ccn1 (centres undefined)
parasite growth, % of DMSO control [1]: 78%

O=C(O)c1cn(-c2ccc(F)cc2)c2cc(N3CCNCC3)c(F)cc2c1=O
max response [2]: 2.27% (inactive)
parasite growth, % of DMSO control [1]: 92.9%

Cc1cc(C2CCCCC2)n(O)c(=O)c1
remaining parasite growth % (stronger effect = lower value) [3]: -0.4%
activity, percent of control [4]: 0.27%
remaining proliferation (% of control), lower = more inhibition [5]: -0.0898%
parasite growth, % of DMSO control [1]: 6.27%

CCCCCCCCOc1ccccc1C(=O)Nc1ccc(C(=O)OCC[N+](C)(CC)CC)cc1
parasite growth, % of DMSO control [1]: 9.2%
